Screening data (PubChem BioAssay)
Rows were chosen to be rich in hits. Some 10% of all compounds tested hit in one or more screens of this group.
SW480 rerep: DNA re-replication induction in SW480 cells | SW480 DNA re-replication, Hoechst DNA content imaging, 48 h | 1.8% of 340,000 active | Potency, µM (top dose mostly 46.1 µM), for inactives: at the highest dose re-replication activation, hits mostly activators; further: % of control where 0% means no effect; nearly all actives have a fitted effect of over 55% in size
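Cells (250 per well) received 23 nL compound or DMSO by pin tool and were kept 48 hr at 37 C, 5% CO2. Nuclei were then stained with Hoechst for 40 min and scanned for DNA content.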
ELG1 repair inh: inhibitors of ELG1-dependent DNA repair in HEK293T cells; HEK293T ELG1-luciferase reporter, luminescence, 16 h; DNA damage induced by 5-fluorouridine; Potency, µM (doses to about 46.1 µM), for inactives: at the top dose activity change, negative = inhibition, usual class: inhibitors; 2.3% of 330,000 active; further: on the % scale 0 is the no-effect control and ±100 the full control effect; nearly all actives have a fitted effect of over 55% in size
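DMSO vehicle served as the neutral condition. Each well held 2,000 cells given 5-fluorouridine plus compound; after 16 hr at 37 °C/5% CO2, ONE-Glo was added and luciferase measured 30 min later.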
RORg inh: ROR gamma (mouse) transcription inhibition; P51450; Drosophila S2 Gal4-RORgamma UAS-luciferase reporter, 20 h; Potency, µM (titrated, usually from 53.6 µM), without a hit: top-dose activity change, negative = inhibition, actives largely listed as inhibitors; 5.4% of 310,000 active; AID 2551; further: on the % scale 0 is the no-effect control and ±100 the full control effect; nearly all actives have a fitted effect of over 60% in size
Target sequence (P51450 whole entry, looked up, the tested form may be a part): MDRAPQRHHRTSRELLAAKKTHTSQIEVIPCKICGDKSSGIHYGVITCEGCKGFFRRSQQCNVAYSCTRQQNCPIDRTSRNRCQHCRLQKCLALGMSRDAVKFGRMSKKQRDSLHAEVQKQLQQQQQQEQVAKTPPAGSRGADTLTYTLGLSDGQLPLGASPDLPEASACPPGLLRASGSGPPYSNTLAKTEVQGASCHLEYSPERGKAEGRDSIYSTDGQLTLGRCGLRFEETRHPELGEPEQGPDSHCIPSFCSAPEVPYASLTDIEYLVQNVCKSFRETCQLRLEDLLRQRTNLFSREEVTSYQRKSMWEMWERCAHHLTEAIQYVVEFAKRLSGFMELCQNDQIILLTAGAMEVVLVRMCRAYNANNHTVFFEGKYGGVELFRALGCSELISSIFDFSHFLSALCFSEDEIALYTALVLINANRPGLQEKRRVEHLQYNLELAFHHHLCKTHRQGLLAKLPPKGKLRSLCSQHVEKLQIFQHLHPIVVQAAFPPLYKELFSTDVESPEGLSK
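Using a luciferase readout, inhibitors were identified by reduced reporter activity in Drosophila cells coexpressing a copper-inducible Gal4–ROR gamma fusion and UAS-driven Photinus luciferase, incubated 20 hr after 700 uM copper sulfate.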
MCF10A rereplic: inducers of DNA re-replication in MCF 10A breast cells. MCF 10A DNA re-replication, Hoechst nuclear intensity, 48 h. Potency, µM (top dose mostly 46.1 µM), for inactives: at the highest dose activity, positive = re-replication, usual class: activators. 2.9% of 350,000 active. AID 624296; further: % of control where 0% means no effect; nearly all actives have a fitted effect of over 50% in size
VP16 counter: counter-screen for ROR gamma inhibitors: Gal4-VP16 reporter. Drosophila S2 Gal4-VP16 UAS-luciferase, luminescence, 20 h. Potency, µM (series often up to 53.6 µM), for inactives: at the highest dose activity, negative = inhibition, actives largely listed as inhibitors. 3.5% of 310,000 active;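 further: Gal4-VP16 expression switched on by copper sulfate through the metallothionein promoter; on the % scale 0 is the no-effect control and ±100 the full control effect; nearly all actives have a fitted effect of over 50% in size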
* marks the source's active call; other numbers are inactive results; i = inactive; ? = inconclusive; · = not tested or not shown; [ ] = dose if it differs, or a comment. The call rests on the fitted dose curve; in most records, active means well fitted curve in the direction sought with a large enough effect; inconclusive means small, poorly fitted or top-dose-only effect, or another doubt; inactive means no such curve, though single readings can be large; an effect the other way counts as inactive or inconclusive. Potency means the concentration at half of the fitted maximal effect.

SMILES	SW480 rerep	ELG1 repair inh	RORg inh	MCF10A rereplic	VP16 counter
CC(=O)Nc1ccc(NC(=O)CN(C)S(=O)(=O)c2ccc3nc(C)sc3c2)cc1	18.5%	-5.8%	-8.9%	-7.8%	2.6%
COc1ccc(NC(=O)CSc2nnc(COc3ccccc3)n2Cc2ccco2)cc1OC	-2.4%	?	-40.4%	11.4%	11.2µM*
CCSc1nnc(NC(=O)C2Cc3ccccc3CN2S(=O)(=O)CC)s1 (stereo unspecified)	12.1%	?	?	-2.2%	-93.1%
Cc1ccc(C(O)(COC(=O)C(C)C)COC(=O)C(C)C)c(O)c1	?	-6.2%	-105.9%	?	31.6µM*
c1ccc2c(c1)CCN(c1ncnc3c1[nH]c1ccccc13)C2	?	9.2µM*	12.6µM*	?	6.31µM*
CCOC(=O)c1ccc(N=C2SC(C(=O)Nc3ccc(C(=O)O)cc3)CC(=O)N2Cc2cccs2)cc1 (stereo unspecified)	-0.3%	-14.5%	18.3%	7.3%	-7.3%
COc1ccc(CC(=O)NNC(=O)c2ccc(Br)s2)cc1OC	-2.7%	0.8%	·	-0.6%	·
C=CCOc1ccc(-c2nc3c(c(=O)[nH]c(=O)n3CCC)n2CCCC)cc1	2.2%	-0.4%	16.6%	28.3%	5.4%
Cc1cccn2c(=O)c3cc(C(=O)NC4CCS(=O)(=O)C4)n(Cc4ccccc4)c3nc12 (stereo unspecified)	2.59µM*	-28.1%	-30.7%	13µM*	0.7%
CCc1ccc(Nc2ccc3nonc3c2[N+](=O)[O-])cc1	-92.6%	·	·	-1.0%	·
Cc1ccc(-c2csc3ncnc(Sc4nnc(CN5CCCCCC5=O)o4)c23)cc1	?	?	10µM*	14.6µM*	?
O=C(CNc1ccccc1)N/N=C/c1ccc2c(c1)OCO2	-19.9%	2.5%	35.0%	12.2%	4.5%
COc1ccc(N[C@@H]2CCN3C(=O)c4ccccc4[C@@H]3C[C@H]2O)cc1	-3.9%	2.4%	·	-2.7%	·
CCC(C(=O)NCCc1ccc(C)cc1)n1nc(C)c2c(C)n(-c3ccccc3)nc2c1=O (stereo unspecified)	?	-10.8%	?	-1.8%	?
CCCNC(=O)C(Cc1ccccc1)NC(=O)c1ccc(-c2ccccc2)cc1 (stereo unspecified)	-5.4%	?	·	12.4%	·
Cc1ccc2nc(-c3cccc(SC4CCCCC4)c3)c(NC3CCCCC3)n2c1	22.0%	?	·	10.7%	·
Cc1ccc(C2(c3noc(CN4CCC(c5ccncc5)CC4)n3)CCCC2)cc1	13.0%	16.4µM*	9.6%	16.9%	?
CC(C)(C)OC(=O)N(Cc1ccccc1)Cc1cccc(OCc2cccc(NC(=O)C3CC3)c2)c1	13.8%	·	·	-38.0%	·
O=C(CNC(=O)c1ccc(Br)cc1)c1ccccc1	?	?	12.6µM*	1.6%	-28.8%
CN(Cc1ccc(C(F)(F)F)cc1)C(=O)c1ccc(Oc2ccccc2)cc1	-1.5%	-16.3%	0.1%	16.4µM*	0.0%
COc1nc(NCCc2ccc(OC)c(OC)c2)nc(OC)n1	-4.6%	·	34.1%	-2.3%	7.4%
O=C(c1cnn2c(-c3ccccc3)cc(-c3ccccc3)nc12)N1CCN(Cc2ccccc2)CC1	18.4µM*	·	·	?	·
O=C(NCCCN1CCOCC1)C(=O)N/N=C/c1c2ccccc2cc2ccccc12	23.1µM*	?	32.4%	?	-5.0%
CCOc1ccc2ccccc2c1/C=N/NC(=O)c1cc(C)[nH]n1	-31.0%	6.0%	-31.4%	-5.9%	2.1%
C/C(=N\NC(=O)c1ccccc1C)c1cccc([N+](=O)[O-])c1	-0.9%	?	-15.5%	0.0%	20.7%
SMILES	SW480 rerep	ELG1 repair inh	RORg inh	MCF10A rereplic	VP16 counter
COc1ccc([C@]23Cc4cc(OC)c(OC)cc4C(O2)C2=C(CC(C)(C)CC2=O)O3)cc1	·	·	1.2%[10 µM]	·	-3.0%[10 µM]
CSc1nc2ccc3nc(NC(=O)c4cccs4)sc3c2s1	12.2%	?	6.31µM*	6.0%	-4.0%
COc1ccc(/C=N/NC(=S)NCCc2ccccc2)cc1	-24.3%	-26.9%	3.55µM*	16.6%	7.94µM*
CCN(C(=O)CSc1nc2ccccc2n1C)C1CCS(=O)(=O)C1 (stereo unspecified)	-18.4%	?	·	-7.4%	·
Cc1ccc(SCCNC(=S)Nc2cc(C)ccc2C)cc1	3.1%	-13.7%	6.31µM*	?	7.94µM*
CC(=O)c1ccc(OCc2cc(C(=O)N3CCN(C4CCCC4)C(=O)C3)no2)cc1	0.4%	·	·	0.0%	·
COC(=O)C1=C(C)N(c2ccccc2)C(=S)NC1c1ccccc1C(F)(F)F (stereo unspecified)	-89.1%	-15.9%	3.16µM*	-0.5%	?
COc1ccc(CC(=O)N2CCC(Nc3nc4ccccc4n3Cc3ccc(F)cc3)CC2)cc1	6.5%[9.22 µM]	20.6µM*	?	27.7%	1.4%
C/C=C(\C)CN1CCC(n2nccc2NC(=O)CCCc2ccccc2)CC1	0.2%	-22.0%	-0.7%	2.8%	15.0%
C[C@H](CO)N1C[C@H](C)[C@@H](CN(C)Cc2ccc(C(=O)O)cc2)Oc2ccc(NS(C)(=O)=O)cc2C1=O	-15.1%	10.6%	·	0.8%	·
CC(=O)c1cccc(NC(=O)COc2ccccc2C(=O)c2cc(C#N)c(=O)n(C3CCCCC3)c2)c1	17.2%	10.3µM*	-3.5%	-2.2%	-8.1%
O=C(Nc1nc2c(s1)COc1ccccc1-2)c1cccs1	-0.4%	-16.5%	?	6.8%	5.1%
CC1(O)CC(c2ccc(Cl)cc2)=NN1C(=O)c1ccc(Cl)cc1 (stereo unspecified)	?	-16.3%	?	11.6µM*	?
CC(NC(=S)Nc1ccc(S(=O)(=O)N2CCOCC2)cc1)C1CC2CCC1C2 (stereo unspecified)	5.5%	-17.0%	?	?	?
CCC(NC(=S)NC1CCCCC1)c1ccccc1 (stereo unspecified)	·	-16.8%	3.16µM*	·	7.08µM*
CCc1ccc([C@@H]2CC=C(C(=O)O)[C@H](c3ccc(Cl)cc3)N2S(=O)(=O)c2ccc(C)cc2)cc1	-12.8%	13.8%	·	13µM*	·
CC(O)CNc1nc2c(c(=O)n(C)c(=O)n2C)n1Cc1cccc(C(F)(F)F)c1 (stereo unspecified)	-8.2%	-29.0%	3.6%	0.7%	-6.3%
CC(C)Cn1c(=S)[nH]c2cc(C(=O)NCc3ccccc3F)ccc2c1=O	11.3%	-25.0%	·	14.6µM*	·
C(=C\c1nc2ccccc2[nH]1)/c1ccccc1	14.6µM*	?	7.08µM*	5.17µM*	8.91µM*
COc1cccc(CSc2nc3ccncc3[nH]2)c1	3.7%	?	2.6%	-0.3%	-5.7%
CN1CCN(S(=O)(=O)c2ccc(NC(=S)NC(=O)c3ccccc3)cc2)CC1	2.2%	?	?	-2.9%	12.3%
O=C(Cc1ccccc1)Nc1cccc(C(=O)O)c1O	-118.0%	17.6%	-31.4%	19.9%	10µM*
COc1ccc(-c2nc3ccc(Cl)cn3c2NC2CCCCC2)cc1SC1CCCCC1	-0.7%	19.3%	·	16.4µM*	·
COc1ccc(NC(=O)O/N=C/c2c(C)nn(C(C)(C)C)c2C)cc1	-4.5%	?	2.51µM*	7.4%	11.2µM*
O=C1NC(=S)SC1=Cc1ccc2c(c1)OCO2	0.4%	·	·	?	·
N#CCC(=O)N/N=C/c1cn(Cc2ccc(Cl)cc2Cl)c2ccccc12	?	-27.2%	10.2%	11.6µM*	12.1%
COc1ccc(S(=O)(=O)Nc2cc(C(C)C)c(O)cc2C)cc1	2.3%	-12.4%	15.8µM*	5.0%	?
c1ccc2c(c1)OCc1cn[nH]c1-2	?	22.8%	8.9%	9.3%	-8.8%
CCn1nc(C)cc1C(=O)NC1CCCc2c1cnn2-c1cc(F)cc(F)c1 (stereo unspecified)	27.1%	-24.9%	28.6%	0.5%	2.5%
COC(=O)c1ccc(COC(=O)c2ccc(C)c(S(=O)(=O)N3CCCCC3)c2)cc1	-42.3%	?	·	5.9%	·
